Source: PubChem BioAssay AID651813 (National Center for Advancing Translational Sciences (NCATS), 2012)
Among all 2,100 compounds or so, about 1,100 (52%) were called active. Not shown: some 27% with an inconclusive outcome. So high a share suggests a set chosen from earlier hits. Some of the results follow. Unmarked numbers belong to inactive results. Calls follow the shape of the dose curve; as a rule, active = well fitted inhibition curve with a large enough effect; inconclusive = small, poorly fitted or top-dose-only effect; inactive = no such curve, though single readings can be large or run the other way.

What follows are molecules tested against DNA dC->dU-editing enzyme APOBEC-3G (Homo sapiens) (UniProt Q9HC16) (assay: qHTS for inhibitors of Vif-A3G interactions: Cherry picks counterscreen). Conditions: HeLa A3G-eYFP + Vif (tagged APOBEC3G with the HIV-1 protein that degrades it), eYFP fluorescence, 24 h.
Outline: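 HeLa cells stably expressing A3G-eYFP and Vif were treated for 24 h at 37 deg C with compounds at several concentrations; yellow fluorescence (Ex 488 nm, Em 500-530 nm) read by Acumen Explorer, MG132 as positive control.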
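Also: hits raise yellow fluorescence by blocking Vif-driven A3G-eYFP degradation; nearly all actives have a fitted effect of over 70% in size.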
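For max response in this document: max response given as percent of control signal.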
Potency is read from the fitted curve at half-maximal effect.

Sequence of DNA dC->dU-editing enzyme APOBEC-3G (Homo sapiens) (Q9HC16 whole entry, looked up): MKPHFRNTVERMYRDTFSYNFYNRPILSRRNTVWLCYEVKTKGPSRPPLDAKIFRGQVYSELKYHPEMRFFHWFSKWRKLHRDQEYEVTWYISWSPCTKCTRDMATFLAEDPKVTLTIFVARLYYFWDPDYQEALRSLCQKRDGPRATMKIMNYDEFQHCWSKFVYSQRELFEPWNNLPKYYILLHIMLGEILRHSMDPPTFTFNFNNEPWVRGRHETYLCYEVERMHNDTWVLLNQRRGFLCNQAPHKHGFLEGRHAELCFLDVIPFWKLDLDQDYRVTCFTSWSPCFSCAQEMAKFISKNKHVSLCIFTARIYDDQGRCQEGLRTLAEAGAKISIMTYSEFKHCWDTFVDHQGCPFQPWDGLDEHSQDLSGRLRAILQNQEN

| SMILES | Potency | max response [%] |
| --- | --- | --- |
| Cc1ccc(C2NC(=O)c3ccccc3N2)s1 (stereo not drawn) | 12.5 µM (active) | – |
| COc1cccc(C(=O)N/N=C/C(Br)=C/c2ccccc2)c1 | 2.23 µM (active) | – |
| COC(=O)C1CCC(=O)N1C(c1ccc(OC)cc1)c1cc(OC)c(OC)c(OC)c1 (stereo not drawn) | 0.559 µM (active) | – |
| Fc1ccc(CNc2nc3ccccc3n3nnnc23)cc1 | 23.1 µM (active) | – |
| C=CCNC(=S)N/N=C(\C)c1ccc(OC)cc1 | – | -1.31 |
| CCOC(=O)c1ccc(NC(=O)CSc2nc(-c3ccc(F)cc3)cc(C(F)(F)F)c2C#N)cc1 | 9.2 µM (active) | – |
| Cc1cccc(C=Nc2ccccc2C(N)=O)c1 | 9.94 µM (active) | – |
| O=C(c1[nH]c(C(F)(F)F)nc1-c1ccccc1)N1CCN(c2ccccc2)CC1 | 3.53 µM (active) | – |
| O=C(c1ccc(CS(=O)c2ccccc2Cl)o1)N1CCN(c2ccccc2F)CC1 (stereo not drawn) | 2.91 µM (active) | – |
| Cc1ccc(-c2cc(-c3ccco3)c3c(N)c(C(=O)NN)oc3n2)cc1 | 23.1 µM (active) | – |
| COC(=O)c1cc(C(=O)N2CCN(c3ccccc3OC)CC2)cc([N+](=O)[O-])c1 | 1.12 µM (active) | – |
| O=[N+]([O-])c1ccccc1SNc1ccccc1 | – | -7.81 |
| CNc1ccc(/C=C/c2ccnc3ccccc23)cc1 | 16.4 µM (active) | – |
| O=[N+]([O-])c1cc(O)c2ncccc2c1 | – | -9.81 |
| Cc1cc(C)c(C(=O)N(CCN(C)C)CC2CCCN(Cc3ccccc3F)C2)o1 (stereo not drawn) | – | 0.428 |
| O=C(N/N=C/c1ccc2c(c1)OCO2)c1cc(-c2ccco2)nc2ccccc12 | 9.94 µM (active) | – |
| Cc1ccc(C2=NN(S(=O)(=O)c3ccccc3)C(c3ccccc3O)C2)cc1 (stereo not drawn) | 13 µM (active) | – |
| Cc1ccc2nc(/C(C#N)=C/c3ccc(-c4ccc(C(=O)OC(C)C)cc4)o3)[nH]c2c1 | 3.66 µM (active) | – |
| COc1ccc(-c2cc(NC(C)=O)c3ncc(-c4cc(OC)c(OC)c(OC)c4)n3c2)cn1 | 5.59 µM (active) | – |
| COc1cc(-c2noc(C)c2C#Cc2ccc(N)cc2)cc(OC)c1OC | 0.444 µM (active) | – |

| SMILES | Potency | max response [%] |
| --- | --- | --- |
| Cc1cccc2cc3c(N)c(C(=O)N4CCOCC4)sc3nc12 | 8.2 µM (active) | – |
| CN(C)c1ccc(C2C=C(c3ccccc3)Nc3nnnn32)cc1 (stereo not drawn) | 23.1 µM (active) | – |
| CCOC(=O)c1[nH]c(C)c(C(=O)Nc2ccccc2F)c1C | 3.53 µM (active) | – |
| COc1cc(OC)c(OC)cc1/C=C1\Oc2cc(OCC(=O)N3Cc4ccccc4C[C@H]3C(=O)O)ccc2C1=O | 2.06 µM (active) | – |
| COc1ccc(-n2nnnc2-c2ccccc2)cc1 | 3.14 µM (active) | – |
| CC(C)Cn1c(N)c(C(=O)COC(=O)c2ccc([N+](=O)[O-])o2)c(=O)n(C)c1=O | – | 8.96 |
| O=C(/C=C/c1ccco1)NC(=S)Nc1cccc(-c2nc3ccccc3o2)c1 | 4.98 µM (active) | – |
| COc1ccc(C(=O)C[n+]2cccc3cc(Cl)ccc32)cc1 | 16.4 µM (active) | – |
| Cc1cccc(C)c1OCC(=O)N/N=C/c1ccc2c(c1)OCO2 | 6.27 µM (active) | – |
| CCOc1cc(Br)cc(/C=C2\SC(=Nc3ccccc3)NC2=O)c1O | – | -7.55 |
| Cc1[nH]c2ccccc2c1/C=N/NC(=O)c1cc(-c2ccncc2)nc2ccccc12 | 9.94 µM (active) | – |
| Cc1[nH]c2ccccc2c1/C=C/c1cc[n+](C)cc1 | 0.994 µM (active) | – |
| CCC[N+](C)(C)c1ccc(/C=C/c2ccncc2)cc1 | 16.4 µM (active) | – |
| CC(=O)Nc1cccc(-c2ccnc3c2CC(C)(C(=O)NCc2ccccc2)O3)c1 (stereo not drawn) | 1.4 µM (active) | – |
| CC1(C)Cc2nc3sc4c(=O)n(CC(=O)NCc5ccccc5)cnc4c3cc2CO1 | 3.96 µM (active) | – |
| O=C(NCc1ccccc1)C(=O)NCC1COc2ccccc2O1 (stereo not drawn) | 12.5 µM (active) | – |
| O=C(Nc1nc(NC(=O)c2ccco2)n(-c2ccccc2)n1)c1ccccc1 | – | -0.0667 |
| CC(CC(=O)Nc1ccc2c(c1)c(=O)n(C)n2-c1ccccc1F)c1ccccc1 (stereo not drawn) | 15.8 µM (active) | – |
| COCCN1C(=O)/C(=C/c2ccc(N3CCCC3)cc2C)SC1=S | 4.11 µM (active) | – |
| Cc1ccc(CNC(=O)C2CC(c3cc(C(F)(F)F)cc(C(F)(F)F)c3)=NO2)o1 (stereo not drawn) | 8.86 µM (active) | – |

| SMILES | Potency | max response [%] |
| --- | --- | --- |
| N#Cc1c(C(F)(F)F)cc(-c2cccs2)nc1SCC(=O)Nc1cccc(C(F)(F)F)c1 | 20.6 µM (active) | – |
| Cc1c(C(=O)C(=O)N2CCCc3ccccc32)c2ccccc2n1C | 11.2 µM (active) | – |
| N#C/C(=C\c1ccccc1[N+](=O)[O-])C(=O)NCc1ccccc1 | – | 2.31 |
| COc1cc2c(cc1OC)C(C)N(C(=O)c1cc(C)on1)CC2 (stereo not drawn) | 0.704 µM (active) | – |
| Cc1ccc(-n2c(=O)c3ccc(C(=O)NCc4ccccc4Cl)cc3n(CC(=O)Nc3cccc(Cl)c3)c2=O)cc1 | – | -24 |
| COC(=O)/C(=C\Nc1ccc(Cl)cc1Cl)NC(=O)c1ccc(OC)cc1 | 1.98 µM (active) | – |
| COc1ccc(N/C=C/C(=O)c2cc(OC)c(OC)c(OC)c2)cc1 | 0.886 µM (active) | – |
| O=C(CSc1ccccc1)Nc1nc2ccccc2[nH]1 | 9.94 µM (active) | – |
| CCOC1=C/C(=C/c2c(N)n3nc(-c4ccccc4)sc3nc2=O)C=CC1=O | – | 19.6 |
| CSc1nsc(/C=C/Nc2ccc(F)cc2)c1C#N | 16.4 µM (active) | – |
| CCCCn1c(N)c(N(CCC(C)C)C(=O)c2ccc([N+](=O)[O-])o2)c(=O)[nH]c1=O | – | -4.38 |
| C/C(=N\NC(=O)c1cc(C)nc2ccccc12)c1ccncc1 | – | -20.6 |
| COCCN1C(=O)/C(=C/c2ccc(N3CCCC3)cc2)SC1=S | 7.31 µM (active) | – |
| O=C(C[n+]1cccc2cc(Cl)ccc21)c1ccc(I)cc1 | 18.4 µM (active) | – |
| COc1cccc(/C=N/NC(=O)c2[nH]nc3c2CCc2ccccc2-3)c1 | 5.59 µM (active) | – |
| COc1ccc(/C=c2\s/c(=C/C(=O)c3ccc(C)cc3)[nH]c2=O)c(OC)c1 | 20.6 µM (active) | – |
| Cc1cc(C)cc(NC(=S)NC(=O)C2CC2)c1 | – | -14.6 |
| CCOC(=O)CN1C(=O)S/C(=C/c2ccc(N3CCCCC3)o2)C1=O | – | 55 |
